Outcome and AC50 data for 7 compounds are collected here from PubChem BioAssay (EPA / NIEHS).

Assay [1] addresses Retinoic acid receptor RXR-alpha (Homo sapiens) (UniProt P19793). In words: ATG_RXRa_TRANS: Attagene TRANS-FACTORIAL HepG2 Assay for human Retinoid X Receptor alpha (RXRa) (AID 2283012; active means hit-call score of the fitted dose curve at least 0.9, where 1 is the maximum). In a few lines:
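Chimeric NR-GAL4 trans-activation in HepG2, 24 h treatment; reporter transcripts quantified by fluorescence on capillary electrophoresis, analysed for upward change from DMSO.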

Read-out in assay [2]: E-selectin (Homo sapiens) (UniProt P16581)
The assay is described as follows: BSK_3C_Eselectin: BioMAP Diversity Plus: 3C Assay for Eselectin Biomarker Activity (AID 2283015).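 On Outcome: cell surface E-selectin protein quantified by ELISA 24 h after dosing.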 As to conditions: primary human endothelial cells (HUVEC); actives raise or lower the signal. In a few lines: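 ELISA read-out of E-selectin on endothelial monolayers after 24 h chemical treatment. Human umbilical vein primary cells served as the system, with DMSO defining baseline activity for bidirectional fitting.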

Read-out in assay [3]: Interleukin-1 alpha (IL1a), IL1A (gene 3552)
In words: BSK_BE3C_IL1a: BioMAP Diversity Plus: BE3C Assay for Interleukin-1 alpha (IL1a) Biomarker Activity (AID 2283016). As to conditions: primary human bronchial epithelial cells; actives raise or lower the signal. A digest of the protocol: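 Measured in human lung primary bronchial epithelial cells: IL-1a by ELISA at 24 h after dosing, with bidirectional fitting against DMSO.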

Read-out in assay [4]: Monocyte Chemoattractant Protein-1 (MCP1), CCL2 (gene 6347)
The assay is described as follows: BSK_3C_MCP1: BioMAP Diversity Plus: 3C Assay for Monocyte Chemoattractant Protein-1 (MCP1) Biomarker Activity (AID 2283017). As to conditions: primary human endothelial cells (HUVEC); actives raise or lower the signal. A digest of the protocol:
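ELISA read-out of MCP-1 from human umbilical vein endothelial cell cultures harvested 24 h post-dosing. Gain or loss of signal was fitted relative to DMSO.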

Read-out in assay [5]: Monocyte Chemoattractant Protein-1 (MCP1), CCL2 (gene 6347)
The assay is described as follows: BSK_4H_MCP1: BioMAP Diversity Plus: 4H Assay for Monocyte Chemoattractant Protein-1 (MCP1) Biomarker Activity (AID 2283018). As to conditions: primary human endothelial cells (HUVEC); actives raise or lower the signal. A digest of the protocol:
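Primary human umbilical vein endothelium is exposed to chemical for 24 h before MCP-1 is assayed by ELISA. Concentration-response fitted bidirectionally relative to DMSO.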

Read-out in assay [6]: Human Leukocyte Antigen - DR isotype (HLADR), HLA-DRA (gene 3122)
The assay is described as follows: BSK_3C_HLADR: BioMAP Diversity Plus: 3C Assay for Human Leukocyte Antigen - DR isotype (HLADR) Biomarker Activity (AID 2283019).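 On Outcome: ELISA of cell-surface HLA-DR on HUVEC 24 h after dosing.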 Conditions: primary human endothelial cells (HUVEC); actives raise or lower the signal. A digest of the protocol:
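ELISA readout of surface HLA-DR on human umbilical vein endothelium, taken 24 h after chemical treatment. Gain- and loss-of-signal were both fitted relative to DMSO.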

Read-out in assay [7]: Interleukin-8 (IL8), CXCL8 (gene 3576)
The assay is described as follows: BSK_3C_IL8: BioMAP Diversity Plus: 3C Assay for Interleukin-8 (IL8) Biomarker Activity (AID 2283020). As to conditions: primary human endothelial cells (HUVEC); actives raise or lower the signal. In a few lines: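 Using DMSO-treated wells as the baseline, bidirectional curve fitting was applied to ELISA-measured IL-8 from human umbilical vein endothelial cultures sampled 24 h after compound addition.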

Read-out in assay [8]: Monokine induced gamma interferon (MIG), CXCL9 (gene 4283)
In words: BSK_3C_MIG: BioMAP Diversity Plus: 3C Assay for Monokine induced gamma interferon (MIG) Biomarker Activity (AID 2283021).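 On AC50: MIG protein level measured by immunoassay in the treated endothelial cultures.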 Conditions: primary human endothelial cells (HUVEC); actives raise or lower the signal. In a few lines: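 ELISA-measured MIG in dosed HUVEC 3C cultures at 24 h, analysed by bidirectional fitting with DMSO defining baseline activity.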

Assay [9] is described as follows: BSK_3C_SRB: Viability Assessment in the BioMAP Diversity Plus: 3C Assay (AID 2283023).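 Further: fitted both ways against DMSO so a hit may be signal rise or drop.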 Conditions: primary human endothelial cells (HUVEC). In a few lines: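 Absorbance at 560 nm of sulforhodamine B-stained (0.1%) total protein served as a cytotoxicity readout in human umbilical vein endothelial cells, 24 h after chemical treatment. Signal was fitted bidirectionally relative to DMSO.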

Read-out in assay [10]: Matrix Metallopeptidase 1 (MMP1), MMP1 (gene 4312)
In words: BSK_BE3C_MMP1: BioMAP Diversity Plus: BE3C Assay for Matrix Metallopeptidase 1 (MMP1) Biomarker Activity (AID 2283024). Conditions: primary human bronchial epithelial cells; actives raise or lower the signal. In a few lines: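 In this multiplexed primary-cell system, human bronchial epithelium received chemicals for 24 h before an ELISA for MMP1. Values reflect bidirectional fits normalised to the DMSO baseline.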

Assay [11] is described as follows: BSK_3C_Vis: BioMAP Diversity Plus: 3C Assay for Morphology Visualization (AID 2283025).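 Further: fitted both ways so gain or loss versus DMSO counts.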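 On AC50: light microscopy image of cell morphology used as background control.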 Conditions: primary human endothelial cells (HUVEC). A digest of the protocol: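 Light-microscopy morphology readout, 24 h exposure, human primary umbilical vein endothelium; analysed relative to DMSO with bidirectional fitting.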
Read-out in assay [12]: Pselectin, SELP (gene 6403)
The assay is described as follows: BSK_4H_Pselectin: BioMAP Diversity Plus: 4H Assay for Pselectin Biomarker Activity (AID 2283026). As to conditions: primary human endothelial cells (HUVEC); actives raise or lower the signal. A digest of the protocol: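 Bidirectional fits against DMSO gave the endpoint. Cells: primary human umbilical vein endothelium, chemical-treated for 24 h before ELISA detection of P-selectin.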

Assay [13] in a line: BSK_4H_SRB: Viability Assessment in the BioMAP Diversity Plus: 4H Assay (AID 2283027).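 Further: cells exposed to compound for 24 h before staining.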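 On AC50: curves fitted both ways versus DMSO so AC50 may be loss or gain.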 Conditions: primary human endothelial cells (HUVEC). In a few lines:
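Cytotoxicity read-out in primary human endothelial cells: after 24 h compound exposure, cells were TCA-fixed (10%), stained with 0.1% SRB and absorbance taken at 560 nm. Values fitted in both directions relative to DMSO.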

Assay [14] in a line: BSK_BE3C_SRB: Viability Assessment in the BioMAP Diversity Plus: BE3C Assay (AID 2283028).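 On AC50: fitted both ways so AC50 may mark signal gain or loss versus DMSO.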 As to conditions: primary human bronchial epithelial cells. In a few lines:
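Cells (human bronchial epithelial, primary) are treated with chemicals, and after 24 h the parallel cultures are fixed in 10% TCA. These are then stained with 0.1% SRB and read at 560 nm. Gain or loss of signal is fitted relative to DMSO.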

Read-out in assay [15]: Thrombomodulin, THBD (gene 7056)
The assay is described as follows: BSK_3C_Thrombomodulin: BioMAP Diversity Plus: 3C Assay for Thrombomodulin Biomarker Activity (AID 2283029). As to conditions: primary human endothelial cells (HUVEC); actives raise or lower the signal. In a few lines: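 In a multiplexed primary-cell system, human umbilical vein endothelium received chemical and was assayed 24 h later for thrombomodulin by ELISA. Parallel cultures were SRB-stained (0.1% SRB after 10% TCA fixation, read at 560 nm) to flag cytotoxicity.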

Read-out in assay [16]: Vascular endothelial growth factor receptor 2 (Homo sapiens) (UniProt P35968)
In words: BSK_4H_VEGFRII: BioMAP Diversity Plus: 4H Assay for Vascular endothelial growth factor receptor 2 (VEGFR2) Biomarker Activity (AID 2283031).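 On AC50: cell-surface VEGFR2 protein level quantified by ELISA.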 Conditions: primary human endothelial cells (HUVEC); actives raise or lower the signal. In a few lines:
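ELISA read-out of VEGFRII in primary human umbilical vein endothelium, taken 24 h after chemical treatment. Responses are expressed relative to DMSO, with bidirectional fitting.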

In assay [17] the target is human Retinoid X Receptor beta (RXRb), RXRB (gene 6257) (UniProt P28702). The assay is described as follows: ATG_RXRb_TRANS: Attagene TRANS-FACTORIAL HepG2 Assay for human Retinoid X Receptor beta (RXRb) (AID 2283013; active means hit-call score of the fitted dose curve at least 0.9, where 1 is the maximum). In a few lines: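 After a 24 h incubation with test chemical, transfected HepG2 cells carrying NR-Gal4 fusions and GAL4-UAS reporter transcription units yield RNA whose reporter cDNA is FAM-labelled, HpaI-cut and sized by capillary electrophoresis; increases over DMSO are scored.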

Assay [18] deals with human Thyroid Receptor alpha (THRa1), THRA (gene 7067) (UniProt P10827). The assay is described as follows: ATG_THRa1_TRANS: Attagene TRANS-FACTORIAL HepG2 Assay for human Thyroid Receptor alpha (THRa1) (AID 2283014; active means hit-call score of the fitted dose curve at least 0.9, where 1 is the maximum). In a few lines:
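Reporter transcript induction, read by capillary electrophoresis of 6-FAM-labelled RT-PCR products, reflects activity of a transfected THRa1-Gal4 fusion in HepG2 liver cells. Cells were dosed for 24 h; activity was fitted in the positive direction against DMSO.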

The target in assay [19] is human Vitamin D Receptor (VDR), VDR (gene 7421) (UniProt P11473). The assay is described as follows: ATG_VDR_TRANS: Attagene TRANS-FACTORIAL HepG2 Assay for human Vitamin D Receptor (VDR) (AID 2283022; active means hit-call score of the fitted dose curve at least 0.9, where 1 is the maximum). A digest of the protocol: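 Steps: transfect HepG2 with GAL4-UAS-driven reporter constructs; dose compounds 24 h; isolate RNA, reverse-transcribe, PCR-amplify with 6-FAM-labelled primer extension and HpaI digestion; quantify fragments by capillary electrophoresis relative to DMSO.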

Read-out in assay [20]: Urokinase-type plasminogen activator receptor (uPAR), PLAUR (gene 5329)
In words: BSK_4H_uPAR: BioMAP Diversity Plus: 4H Assay for Urokinase-type plasminogen activator receptor (uPAR) Biomarker Activity (AID 2283030). As to conditions: primary human endothelial cells (HUVEC); actives raise or lower the signal. A digest of the protocol: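 Cell-surface uPAR ELISA signal, measured 24 h after dosing human umbilical vein endothelial cells, was analyzed with bidirectional fitting relative to DMSO. Parallel SRB staining of total protein tracked overt cytotoxicity.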

Results filed as inconclusive are left out. Calls of active or inactive are those of the source. How the source made its calls, unless noted: active means hit-call score of the fitted dose curve at least 0.9, where 1 is the maximum; inactive means score below 0.9.

human Vitamin D Receptor (VDR), VDR (gene 7421), sequence (P11473 whole entry, looked up, the tested form may be a part): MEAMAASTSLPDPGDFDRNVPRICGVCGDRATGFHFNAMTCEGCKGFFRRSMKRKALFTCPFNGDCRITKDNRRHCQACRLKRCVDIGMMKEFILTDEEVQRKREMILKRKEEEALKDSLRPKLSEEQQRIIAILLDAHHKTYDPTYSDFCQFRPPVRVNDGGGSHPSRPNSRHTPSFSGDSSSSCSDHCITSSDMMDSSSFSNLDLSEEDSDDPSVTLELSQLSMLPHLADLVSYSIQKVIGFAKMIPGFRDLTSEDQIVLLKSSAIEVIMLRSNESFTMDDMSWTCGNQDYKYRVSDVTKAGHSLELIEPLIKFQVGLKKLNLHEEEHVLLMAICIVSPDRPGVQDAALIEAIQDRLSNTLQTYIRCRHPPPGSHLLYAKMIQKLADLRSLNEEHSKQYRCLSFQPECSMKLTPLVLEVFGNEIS
E-selectin (Homo sapiens), sequence (P16581 whole entry, looked up): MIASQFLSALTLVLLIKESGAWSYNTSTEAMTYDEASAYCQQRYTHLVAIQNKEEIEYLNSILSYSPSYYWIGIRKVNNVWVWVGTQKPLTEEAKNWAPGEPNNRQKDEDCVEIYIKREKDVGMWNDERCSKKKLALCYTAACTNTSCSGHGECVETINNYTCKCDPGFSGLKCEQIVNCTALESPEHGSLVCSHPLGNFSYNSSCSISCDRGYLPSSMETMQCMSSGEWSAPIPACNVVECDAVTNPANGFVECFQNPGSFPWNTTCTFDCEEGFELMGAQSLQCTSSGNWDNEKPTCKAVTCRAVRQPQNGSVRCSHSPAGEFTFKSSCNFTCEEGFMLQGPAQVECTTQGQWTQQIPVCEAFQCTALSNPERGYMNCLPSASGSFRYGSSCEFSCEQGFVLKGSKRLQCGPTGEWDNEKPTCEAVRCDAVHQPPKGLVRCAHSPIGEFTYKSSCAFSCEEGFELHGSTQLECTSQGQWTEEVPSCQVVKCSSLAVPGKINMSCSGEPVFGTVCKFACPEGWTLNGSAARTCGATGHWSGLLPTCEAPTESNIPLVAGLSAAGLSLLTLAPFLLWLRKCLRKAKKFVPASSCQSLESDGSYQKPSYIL
Retinoic acid receptor RXR-alpha (Homo sapiens), sequence (P19793 whole entry, looked up, the tested form may be a part): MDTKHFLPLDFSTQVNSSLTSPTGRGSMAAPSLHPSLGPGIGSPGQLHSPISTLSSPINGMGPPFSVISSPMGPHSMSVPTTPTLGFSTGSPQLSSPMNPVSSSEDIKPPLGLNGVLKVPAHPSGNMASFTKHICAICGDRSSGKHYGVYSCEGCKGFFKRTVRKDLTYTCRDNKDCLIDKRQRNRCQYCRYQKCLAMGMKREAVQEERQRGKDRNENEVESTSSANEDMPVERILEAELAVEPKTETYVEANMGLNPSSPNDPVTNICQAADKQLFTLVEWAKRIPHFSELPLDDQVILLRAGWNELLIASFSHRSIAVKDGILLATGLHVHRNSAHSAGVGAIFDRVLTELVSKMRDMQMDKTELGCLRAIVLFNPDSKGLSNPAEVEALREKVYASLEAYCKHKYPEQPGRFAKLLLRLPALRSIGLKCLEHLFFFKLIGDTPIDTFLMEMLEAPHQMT
human Thyroid Receptor alpha (THRa1), THRA (gene 7067), sequence (P10827 whole entry, looked up, the tested form may be a part): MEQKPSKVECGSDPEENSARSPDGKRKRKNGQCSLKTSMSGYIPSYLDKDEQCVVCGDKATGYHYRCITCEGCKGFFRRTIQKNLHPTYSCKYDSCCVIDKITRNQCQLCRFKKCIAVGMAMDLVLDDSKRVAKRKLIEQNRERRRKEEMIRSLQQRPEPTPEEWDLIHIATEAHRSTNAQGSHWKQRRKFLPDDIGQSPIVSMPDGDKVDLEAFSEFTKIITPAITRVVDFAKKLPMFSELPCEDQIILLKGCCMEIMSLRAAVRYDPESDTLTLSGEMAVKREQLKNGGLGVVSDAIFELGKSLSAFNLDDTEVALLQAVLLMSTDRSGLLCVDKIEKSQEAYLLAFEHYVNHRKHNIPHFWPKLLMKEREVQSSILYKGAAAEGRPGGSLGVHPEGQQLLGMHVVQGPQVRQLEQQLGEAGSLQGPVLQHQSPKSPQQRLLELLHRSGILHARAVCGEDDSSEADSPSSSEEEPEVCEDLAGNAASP
human Retinoid X Receptor beta (RXRb), RXRB (gene 6257), sequence (P28702 whole entry, looked up, the tested form may be a part): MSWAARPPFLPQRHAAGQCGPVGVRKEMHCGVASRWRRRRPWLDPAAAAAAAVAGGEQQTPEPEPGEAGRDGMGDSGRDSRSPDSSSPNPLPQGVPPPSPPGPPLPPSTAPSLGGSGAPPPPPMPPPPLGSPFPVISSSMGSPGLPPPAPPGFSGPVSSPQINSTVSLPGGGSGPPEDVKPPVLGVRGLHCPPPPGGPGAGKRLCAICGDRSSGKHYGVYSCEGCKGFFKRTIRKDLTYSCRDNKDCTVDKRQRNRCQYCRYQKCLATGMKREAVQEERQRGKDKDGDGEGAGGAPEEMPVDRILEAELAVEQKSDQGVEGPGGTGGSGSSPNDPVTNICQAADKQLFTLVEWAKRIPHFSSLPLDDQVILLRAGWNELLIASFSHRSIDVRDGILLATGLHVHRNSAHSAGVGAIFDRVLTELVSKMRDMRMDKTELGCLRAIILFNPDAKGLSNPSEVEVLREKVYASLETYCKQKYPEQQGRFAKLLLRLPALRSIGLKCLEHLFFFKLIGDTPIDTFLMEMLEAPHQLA

On to `CC(C)(O)c1cnn2c(-c3ccc(F)c(-c4c(F)cccc4C#N)c3)cnc2n1`, for which the call in [1], in assay [2], in assay [5], in assay [8], in [10] and in assay [16] was inactive. The half-maximal activity concentration (AC50) in assay [3] is 31.6 µM (active); in assay [4], 26.4 µM (active); in assay [6], 30.4 µM (active); in assay [7], 20 µM (active); in assay [9], 30.4 µM (active); in assay [11], 37.5 µM (active). Moreover, the concentration at half-maximal activity (AC50) is 36.2 µM (active) in [12], 28.9 µM (active) in assay [13], 29.6 µM (active) in assay [14] and 22.7 µM (active) in [15].
With `Clc1ccc(C(c2ccc(Cl)cc2)C(Cl)Cl)cc1`, the AC50 was 33.4 µM (active) in assay [17]; 29.7 µM (active) in [2]; 13.9 µM (active) in assay [4]; 10.2 µM (active) in assay [5]; 14.4 µM (active) in [6]; 15 µM (active) in assay [7]. The concentration at half-maximal activity (AC50) was 35.2 µM (active) in [8]; 19.3 µM (active) in assay [9]; 13.7 µM (active) in [10]; 37.3 µM (active) in assay [11]; 15.1 µM (active) in [12]; 29.3 µM (active) in [13]. Further, the AC50 in [20] is 31.4 µM (active); in [16], 26.1 µM (active). For the same compound, the outcome in assay [18], in assay [3], in assay [19] and in assay [14] was inactive.
Regarding `CCN(CC)CCO`, the compound was classed as inactive in [1], in assay [17], in assay [2], in assay [3], in assay [4] and in assay [5]. The outcome in assay [6], in assay [7], in assay [8], in assay [9], in assay [11] and in [12] was inactive. The result in assay [13], in [14], in assay [15] and in [16] was inactive.
Take `CN(C)c1ccccc1`: the result in [1], in assay [18], in [2], in assay [3], in assay [4] and in assay [5] was inactive. Besides, the result in assay [6], in assay [7], in [8], in assay [19], in [9] and in [11] was inactive. Moreover, the outcome in assay [12], in assay [13], in [14], in [15] and in [16] was inactive.
Turning to `CC(C)(C)OOC(=O)c1ccccc1`, the result in assay [1], in assay [2], in assay [3], in [4], in assay [5] and in assay [6] was inactive. Further, the result in [7], in [8], in assay [19], in assay [9], in [11] and in [12] was inactive. Also, the outcome in assay [13], in assay [14], in [15], in [20] and in assay [16] was inactive.
Consider `Cc1ccc(N)c(N)c1`, for which the compound was called inactive in [1], in assay [3], in assay [4], in [5], in assay [8] and in assay [9]. Also, the result in assay [11], in assay [12], in assay [14], in assay [15] and in assay [16] was inactive. Further, the half-maximal activity concentration (AC50) in assay [2] is 6.22 µM (active); in [6], 7.53 µM (active); in [7] it was 3.17 µM (active); in assay [13], 4.08 µM (active).
Regarding `Nc1ccc(N=Nc2ccccc2)cc1`, the call in assay [1], in [2], in assay [3], in [4], in assay [5] and in assay [6] was inactive. Further, the result in [7], in assay [8], in assay [19], in [10], in [11] and in assay [12] was inactive. The outcome in assay [14], in assay [20] and in [16] was inactive. Besides, the half-maximal activity concentration (AC50) was 20 µM (active) in [9] and 13.1 µM (active) in assay [13].
